Reference: publication PMC5540273 (PLoS ONE, 2017)

Legend:
Conditions in all cases: concentration: 1 μM, replicates: in singlicate; n = 1
[1] = tested on: BMX
[2] = tested on: BRAF
[3] = tested on: T1, BRK
T1 construct: gene PTK6

[4] = tested on: BRSK1
[5] = tested on: BRSK2
[6] = tested on: BTK
[7] = tested on: BUB1
[8] = tested on: CAMK1B
[9] = tested on: CAMK1D
[10] = tested on: CAMK1G
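Note: KINOMEscan kinase panel screen.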

SMILES | %Inh [1] [%] | %Inh [2] [%] | %Inh [3] [%] | %Inh [4] [%] | %Inh [5] [%] | %Inh [6] [%] | %Inh [7] [%] | %Inh [8] [%] | %Inh [9] [%] | %Inh [10] [%]
Cn1cc(-c2ccc3c(c2)CCN3C(=O)Cc2cc(F)cc(C(F)(F)F)c2)c2c(N)ncnc21 [GSK2635225] | 15 | 0 | 44 | 0 | 5 | 0 | 11 | 41 | 11 | 0
O=C(Nc1n[nH]c2nc(-c3ccccc3)ccc12)C1CC1 [SB-708999] | 9 | 4 | 0 | 54 | 37 | 40 | 0 | 35 | 0 | 79
Cc1ccc(NC(=O)c2ccnc(N3CCCCC3)c2)cc1-c1ccc(C(=O)NCC2CC2)cc1 [GW775610] | 0 | 77 | 12 | 9 | 6 | 0 | 0 | 24 | 0 | 0
CNc1nccc(-c2ccc3c(N)n[nH]c3c2)n1 [GSK2206003] | 2 | 0 | 10 | 22 | 15 | 3 | 71 | 0 | 28 | 22
COc1ccc(NC(=O)c2ccoc2)cc1-c1ccc(C(=O)NCC2CC2)cc1 [GW810437] | 3 | 0 | 0 | 0 | 4 | 0 | 2 | 19 | 0 | 9
Cc1ccc(Nc2ccnc(Nc3ccc(C)c(F)c3)n2)cc1O.Cl [GW582868] | 12 | 50 | 50 | 0 | 0 | 0 | 44 | 34 | 0 | 0
CC(C)c1nc(-c2cccc(NS(=O)(=O)c3c(F)cccc3F)c2)c(-c2ccnc(Nc3ccc(N4CCOCC4)nc3)n2)s1.Cl [GSK1723980] | 94 | 100 | 96.4 | 16 | 37 | 41 | 93.1 | 13 | 32 | 2
COc1cccc(NC(=O)NCCNc2ccnc(Nc3ccc(F)cc3)n2)c1 [GSK1379879] | 4 | 0 | 30 | 0 | 0 | 0 | 58 | 0 | 8 | 0
CN1CCN(Cc2ccc(NC(=O)Nc3ccc(N(C)c4ccnc(Nc5ccc(CS(C)(=O)=O)cc5)n4)cc3)cc2)CC1.Cl [GW827654] | 69 | 0 | 8 | 19 | 10 | 60 | 51 | 42 | 27 | 23
